# Reference: ChEMBL document CHEMBL5606458, “ASAP - ZIKV NS2B-NS3 protease fluorescence single point” (2024)
# The whole screen tested about 2,700 compounds, of which about 160 (5.9%) showed an effect of 50% or more. Many of the other results were omitted from the sample, so strong results are more common in it than they were.
# Target: Nonstructural protein 3 (Zika virus) (UniProt A0A024AXB9)
# [1] = PRVABC59, Concentration 50.0 uM, Number of replicates 1.0
# Nonstructural protein 3 (Zika virus), sequence (A0A024AXB9 as listed by the source): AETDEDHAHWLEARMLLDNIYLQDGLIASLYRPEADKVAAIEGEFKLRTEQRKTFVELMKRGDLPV
structure (smiles),measurement,setting,value
CN(C)c1ccc(/C=C/C(=O)C(=O)N2CCOCC2)cc1,inhibition,"PRVABC59, Concentration 49.5 uM, Number of replicates 2.0, Standard deviation 0.8258165831779674 %",41.6%
same,inhibition,"PRVABC59, Concentration 99.01 uM, Number of replicates 2.0, Standard deviation 0.46055378654400303 %",57.5%
same,inhibition,"PRVABC59, Concentration 198.0 uM, Number of replicates 2.0, Standard deviation 1.0005081895850734 %",76.2%
NCc1ccc(/C=C/C(=O)C(=O)N2CCOCC2)cc1,inhibition,"PRVABC59, Concentration 49.5 uM, Number of replicates 2.0, Standard deviation 0.6564199696429821 %",37.2%
same,inhibition,"PRVABC59, Concentration 99.01 uM, Number of replicates 2.0, Standard deviation 0.38644007072414227 %",58.8%
same,inhibition,"PRVABC59, Concentration 198.0 uM, Number of replicates 2.0, Standard deviation 0.034408012774717715 %",79%
O=C(/C=C/c1ccc(N2CCNCC2)cc1)C(=O)N1CCOCC1,inhibition,"PRVABC59, Concentration 49.5 uM, Number of replicates 2.0, Standard deviation 0.677594356674037 %",0.889%
same,inhibition,"PRVABC59, Concentration 99.01 uM, Number of replicates 2.0, Standard deviation 0.8893426734771035 %",5.61%
same,inhibition,"PRVABC59, Concentration 198.0 uM, Number of replicates 2.0, Standard deviation 1.259902148857129 %",13.4%
COc1cc(Cc2ccc3[nH]ncc3c2)nc(N2CCNCC2)n1,inhibition,"PRVABC59, Concentration 49.5 uM, Number of replicates 2.0, Standard deviation 0.053655972727460886 %",4.68%
same,inhibition,"PRVABC59, Concentration 99.01 uM, Number of replicates 2.0, Standard deviation 0.44117163102560114 %",11%
same,inhibition,"PRVABC59, Concentration 198.0 uM, Number of replicates 2.0, Standard deviation 0.2881536199967374 %",21.6%
COc1cc(Cc2ccnc(N3CCNCC3)c2)nc(N2CCNCC2)n1,inhibition,"PRVABC59, Concentration 49.5 uM, Number of replicates 2.0, Standard deviation 1.782469122426121 %",19.2%
same,inhibition,"PRVABC59, Concentration 99.01 uM, Number of replicates 2.0, Standard deviation 1.2150848760245847 %",30.9%
same,inhibition,"PRVABC59, Concentration 198.0 uM, Number of replicates 2.0, Standard deviation 1.1140443816280838 %",44%
COc1cc(Cc2c(-c3ccc(F)cc3)noc2C)nc(N2CCNCC2)n1,inhibition,"PRVABC59, Concentration 49.5 uM, Number of replicates 2.0, Standard deviation 1.339595433070256 %",48.7%
same,inhibition,"PRVABC59, Concentration 99.01 uM, Number of replicates 2.0, Standard deviation 0.7981008155972035 %",67.2%
same,inhibition,"PRVABC59, Concentration 198.0 uM, Number of replicates 2.0, Standard deviation 0.25862115465775987 %",83.1%
CC(C)(C)OC(=O)N[C@H](C(=O)Nc1ccc(CN)cc1)c1ccc(OCc2ccccc2)cc1,inhibition,"PRVABC59, Concentration 49.5 uM, Number of replicates 2.0, Standard deviation 0.6279742186460096 %",5.64%
same,inhibition,"PRVABC59, Concentration 99.01 uM, Number of replicates 2.0, Standard deviation 1.57987158185777 %",32.3%
same,inhibition,"PRVABC59, Concentration 198.0 uM, Number of replicates 2.0, Standard deviation 0.42725710187082055 %",70.3%
CC(C)(C)OC(=O)N[C@H](C(=O)Nc1cccc(CN)c1)c1ccc(OCc2ccccc2)cc1,inhibition,"PRVABC59, Concentration 49.5 uM, Number of replicates 2.0, Standard deviation 0.15500599357942563 %",7.17%
same,inhibition,"PRVABC59, Concentration 99.01 uM, Number of replicates 2.0, Standard deviation 1.1863939989566727 %",43.6%
same,inhibition,"PRVABC59, Concentration 198.0 uM, Number of replicates 2.0, Standard deviation 0.6438743701278353 %",80.9%
CC(C)Nc1nc2ccc(C(=O)Nc3nnnn3-c3ccccn3)cc2[nH]1,inhibition,"PRVABC59, Concentration 50.0 uM, Number of replicates 2.0, Standard deviation 0.2871029833570578 %",13.5%
same,inhibition,"PRVABC59, Concentration 100.0 uM, Number of replicates 2.0, Standard deviation 0.2358348824788301 %",30.1%
same,inhibition,"PRVABC59, Concentration 200.0 uM, Number of replicates 2.0, Standard deviation 0.2742876440114413 %",66.8%
CC(C)Nc1nc2ccc(C(=O)Nc3ccc4cn[nH]c4n3)cc2[nH]1,inhibition,"PRVABC59, Concentration 49.5 uM, Number of replicates 2.0, Standard deviation 0.40894109303235027 %",7.41%
same,inhibition,"PRVABC59, Concentration 99.01 uM, Number of replicates 2.0, Standard deviation 0.19020569275657198 %",13.2%
same,inhibition,"PRVABC59, Concentration 198.0 uM, Number of replicates 2.0, Standard deviation 0.6447955316488895 %",25.2%
CCn1ccnc(N2CC[C@@H](C(=O)NC)C2)c1=O,inhibition,"PRVABC59, Concentration 49.5 uM, Number of replicates 2.0, Standard deviation 1.330415175115007 %",6.78%
same,inhibition,"PRVABC59, Concentration 99.01 uM, Number of replicates 2.0, Standard deviation 0.8792533922931717 %",13.1%
same,inhibition,"PRVABC59, Concentration 198.0 uM, Number of replicates 2.0, Standard deviation 1.1945536288283818 %",25%
c1ccc2c([C@H]3CCN(CC[C@H]4CCOC4)C3)c[nH]c2c1,inhibition,"PRVABC59, Concentration 49.5 uM, Number of replicates 2.0, Standard deviation 1.796591735840356 %",1.3%
same,inhibition,"PRVABC59, Concentration 99.01 uM, Number of replicates 2.0, Standard deviation 1.8008191859181881 %",8.43%
same,inhibition,"PRVABC59, Concentration 198.0 uM, Number of replicates 2.0, Standard deviation 1.4478420270377552 %",18.7%
CCCC[C@H](N)C(=O)N[C@@H](C(=O)NCc1ccc(C(N)=O)cc1)c1ccc(OCc2ccccc2)cc1,inhibition,"PRVABC59, Concentration 49.5 uM, Number of replicates 2.0, Standard deviation 2.90329459480482 %",4.12%
same,inhibition,"PRVABC59, Concentration 99.01 uM, Number of replicates 2.0, Standard deviation 3.493094389705784 %",14.2%
same,inhibition,"PRVABC59, Concentration 198.0 uM, Number of replicates 2.0, Standard deviation 4.814160045121922 %",56.8%
CCCC[C@H](N)C(=O)N[C@H](C(=O)NCc1ccc(C(N)=O)cc1)c1ccc(OCc2ccccc2)cc1,inhibition,"PRVABC59, Concentration 49.5 uM, Number of replicates 2.0, Standard deviation 4.202595364768841 %",4.08%
same,inhibition,"PRVABC59, Concentration 99.01 uM, Number of replicates 2.0, Standard deviation 1.455996262112855 %",82.9%
same,inhibition,"PRVABC59, Concentration 198.0 uM, Number of replicates 2.0, Standard deviation 0.15670265711308018 %",99.2%
CC(C)Cn1cccc(C(=O)Nc2ccnc3ccccc23)c1=O,inhibition,"PRVABC59, Concentration 49.5 uM, Number of replicates 2.0, Standard deviation 2.895437242130631 %",20.1%
same,inhibition,"PRVABC59, Concentration 99.01 uM, Number of replicates 2.0, Standard deviation 37.62280174563721 %",0.798%
same,inhibition,"PRVABC59, Concentration 198.0 uM, Number of replicates 2.0, Standard deviation 2.6549790189575497 %",10.2%
CCn1c(=O)c(N2CC[C@@H](CO)C2)nc2ccccc21,inhibition,"PRVABC59, Concentration 49.5 uM, Number of replicates 2.0, Standard deviation 1.0667198770713235 %",20.2%
same,inhibition,"PRVABC59, Concentration 99.01 uM, Number of replicates 2.0, Standard deviation 2.3733193853793706 %",36.2%
same,inhibition,"PRVABC59, Concentration 198.0 uM, Number of replicates 2.0, Standard deviation 1.8335969585925045 %",55.9%
O=c1c(N2CC[C@H](CO)C2)nccn1C1CC1,inhibition,"PRVABC59, Concentration 49.5 uM, Number of replicates 2.0, Standard deviation 2.4909219053667124 %",11.8%
same,inhibition,"PRVABC59, Concentration 99.01 uM, Number of replicates 2.0, Standard deviation 2.8453613913030793 %",19.9%
same,inhibition,"PRVABC59, Concentration 198.0 uM, Number of replicates 2.0, Standard deviation 1.2782808722061834 %",35.4%
CCn1ccnc(N2CC[C@@H](CO)C2)c1=O,inhibition,"PRVABC59, Concentration 49.5 uM, Number of replicates 2.0, Standard deviation 1.691792032316267 %",9.83%
same,inhibition,"PRVABC59, Concentration 99.01 uM, Number of replicates 2.0, Standard deviation 1.0699999134098355 %",17.4%
same,inhibition,"PRVABC59, Concentration 198.0 uM, Number of replicates 2.0, Standard deviation 1.0674090623381738 %",29.5%
N[C@H]1CCN(c2cccc(CNC(=O)c3ccc4[nH]c(=O)[nH]c4c3F)n2)C1,inhibition,"PRVABC59, Concentration 49.5 uM, Number of replicates 2.0, Standard deviation 1.7942103071905888 %",0.083%
same,inhibition,"PRVABC59, Concentration 99.01 uM, Number of replicates 2.0, Standard deviation 0.9354948212956848 %",1.95%
same,inhibition,"PRVABC59, Concentration 198.0 uM, Number of replicates 2.0, Standard deviation 18.65130084254076 %",51.2%
O=Cc1ccc(N2CCC(C(=O)N3CCN(c4cccc(O)c4)CC3)CC2)cc1,inhibition,[1],36.7%
NC(=O)C1(N2CCCCC2)CCN(C(=O)C2CCN(c3ccc(C=O)cc3)CC2)CC1,inhibition,[1],55.7%
N#CC1(c2ccccc2)CCN(C(=O)C2CCN(c3ccc(C=O)cc3)CC2)CC1,inhibition,[1],12.6%
c1ccc2c([C@H]3CCN(C[C@H]4CCCOC4)C3)c[nH]c2c1,inhibition,"PRVABC59, Concentration 49.5 uM, Number of replicates 2.0, Standard deviation 0.2718923543168702 %",3%
same,inhibition,"PRVABC59, Concentration 99.01 uM, Number of replicates 2.0, Standard deviation 1.3138002130824364 %",7.93%
same,inhibition,"PRVABC59, Concentration 198.0 uM, Number of replicates 2.0, Standard deviation 0.8779424567170888 %",17.5%
CCn1ccnc(N2CC[C@H](c3c[nH]c4ccccc34)C2)c1=O,inhibition,"PRVABC59, Concentration 49.5 uM, Number of replicates 2.0, Standard deviation 0.8076182483405395 %",8.04%
same,inhibition,"PRVABC59, Concentration 99.01 uM, Number of replicates 2.0, Standard deviation 0.7356695318349864 %",17.6%
same,inhibition,"PRVABC59, Concentration 198.0 uM, Number of replicates 2.0, Standard deviation 0.07734519898888803 %",32.1%
c1ccc(C2CCN(Cc3c[nH]c4ccccc34)CC2)nc1,inhibition,"PRVABC59, Concentration 49.5 uM, Number of replicates 2.0, Standard deviation 1.1072658196883798 %",59.8%
same,inhibition,"PRVABC59, Concentration 99.01 uM, Number of replicates 2.0, Standard deviation 0.7753455634987777 %",75.2%
same,inhibition,"PRVABC59, Concentration 198.0 uM, Number of replicates 2.0, Standard deviation 0.5497459588871212 %",86%
NS(=O)(=O)c1ccc(C2CCN(Cc3c[nH]c4ccccc34)CC2)cc1,inhibition,"PRVABC59, Concentration 49.5 uM, Number of replicates 2.0, Standard deviation 0.10609946491696037 %",65%
same,inhibition,"PRVABC59, Concentration 99.01 uM, Number of replicates 2.0, Standard deviation 0.029644407368622425 %",80.2%
same,inhibition,"PRVABC59, Concentration 198.0 uM, Number of replicates 2.0, Standard deviation 0.031203503588737417 %",89.2%
CCC1CCN(Cc2c[nH]c3ccccc23)CC1,inhibition,"PRVABC59, Concentration 49.5 uM, Number of replicates 2.0, Standard deviation 2.1085872748623196 %",21.4%
same,inhibition,"PRVABC59, Concentration 99.01 uM, Number of replicates 2.0, Standard deviation 0.9763502903682051 %",37.3%
same,inhibition,"PRVABC59, Concentration 198.0 uM, Number of replicates 2.0, Standard deviation 0.045944785323907715 %",55.2%
OCc1cc(C2CCN(Cc3c[nH]c4ccccc34)CC2)no1,inhibition,"PRVABC59, Concentration 49.5 uM, Number of replicates 2.0, Standard deviation 0.29821086957580095 %",48.5%
same,inhibition,"PRVABC59, Concentration 99.01 uM, Number of replicates 2.0, Standard deviation 0.4460202044782944 %",64.3%
same,inhibition,"PRVABC59, Concentration 198.0 uM, Number of replicates 2.0, Standard deviation 0.7494127761974186 %",75.2%
